Hit rate of the full screen: of about 5,500 compounds, about 2,000 (36%) were called active. Inconclusive results (about 18%) are left out. Cut-off read from the data, not from the text of the source: active = normalized growth mostly below about 0.91 (no sharp cut-off); inconclusive = no clear call, values can overlap the other calls; inactive = mostly above about 0.92. Some of the results follow.
Experiment: chemical genetic growth profiling, strain panel (AID 1159580);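 note: tested at 20 µM; growth read once vehicle control cultures reached saturation at 30 °C; 1 = growth at the plate median or of vehicle wells; lower values mean less growth of the strain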
Details: growth OD
[1] = S. cerevisiae deletion strains, locus YAL013W, strain DEP1, stronger effect = lower value
[2] = S. cerevisiae deletion strains, locus YBR229C, strain ROT2, stronger effect = lower value
[3] = S. cerevisiae deletion strains, locus YDL101C, strain DUN1, stronger effect = lower value
[4] = S. cerevisiae deletion strains, locus YDL134C, strain PPH21, stronger effect = lower value
[5] = S. cerevisiae deletion strains, locus YDR150W, strain NUM1, stronger effect = lower value
[6] = S. cerevisiae deletion strains, locus YEL061C, strain CIN8, stronger effect = lower value
[7] = S. cerevisiae deletion strains, locus YGR078C, strain PAC10, stronger effect = lower value
[8] = S. cerevisiae deletion strains, locus YHR030C, strain SLT2, stronger effect = lower value
[9] = S. cerevisiae deletion strains, locus YHR087W, strain rtc3, stronger effect = lower value
[10] = S. cerevisiae deletion strains, locus YJR043C, strain POL32, stronger effect = lower value
[11] = S. cerevisiae deletion strains, locus YJR075W, strain HOC1, stronger effect = lower value
[12] = S. cerevisiae deletion strains, locus YLR039C, strain RIC1, stronger effect = lower value
[13] = S. cerevisiae deletion strains, locus YLR058C, strain SHM2 (second series), stronger effect = lower value
[14] = S. cerevisiae deletion strains, locus YLR085C, strain ARP6, stronger effect = lower value
[15] = S. cerevisiae deletion strains, locus YLR262C, strain YPT6, stronger effect = lower value
[16] = S. cerevisiae deletion strains, locus YML094W, strain GIM5, stronger effect = lower value
[17] = S. cerevisiae deletion strains, locus YMR219W, strain ESC1, stronger effect = lower value
[18] = S. cerevisiae deletion strains, locus YMR263W, strain SAP30, stronger effect = lower value
[19] = S. cerevisiae deletion strains, locus YNL153C, strain GIM3, stronger effect = lower value
[20] = S. cerevisiae deletion strains, locus YNL298W, strain CLA4 (second series), stronger effect = lower value
[21] = S. cerevisiae deletion strains, locus YNL322C, strain KRE1, stronger effect = lower value
[22] = S. cerevisiae deletion strains, locus YNR030W, strain Alg12, stronger effect = lower value
[23] = S. cerevisiae deletion strains, locus YPL055C, strain LGE1, stronger effect = lower value
[24] = S. cerevisiae deletion strains, locus YPL241C, strain CIN2, stronger effect = lower value
[25] = S. cerevisiae deletion strains, locus YPR135W, strain CTF4, stronger effect = lower value

Measured: normalized growth

O=C(Nc1cc2cc([N+](=O)[O-])ccc2oc1=O)c1c(F)cccc1F
inactive: [1] 1.02 | [2] 1.02 | S. cerevisiae deletion strains, locus YCL061C, strain MRC1, stronger effect = lower value 0.989 | [3] 0.98 | [4] 1.01 | [5] 0.96 | [6] 1.01 | [7] 1 | [8] 0.994 | [9] 1.09 | S. cerevisiae deletion strains, locus YJL187C, strain SWE1, stronger effect = lower value 1.03 | [10] 0.999 | [11] 1.02 | [12] 1.07 | [13] 1.04 | [14] 1.07 | [15] 1.07 | [16] 1.05 | [17] 1.03 | [18] 0.936 | S. cerevisiae deletion strains, locus YNL128W, strain TEP1, stronger effect = lower value 1.01 | [19] 1.02 | [20] 1.02 | [21] 1.01 | [22] 1.04 | S. cerevisiae deletion strains, locus YOL006C, strain TOP1, stronger effect = lower value 1 | [23] 1.03 | [24] 1.02 | [25] 1.01

CCN(CC)c1ccc(NC(=O)c2c(F)cccc2F)c(N(CC)CC)n1
inactive: [1] 0.986 | [2] 0.98 | [3] 0.955 | [4] 0.993 | [5] 0.99 | [6] 0.964 | [7] 0.98 | [8] 0.698 | [9] 0.952 | [10] 0.99 | [11] 0.954 | [12] 0.815 | [13] 1 | [14] 0.91 | [15] 0.863 | [16] 0.953 | [17] 0.997 | [18] 1 | [19] 0.991 | [20] 0.935 | [21] 0.987 | [22] 0.942 | [23] 0.963 | [24] 1.05 | [25] 0.8 | S. cerevisiae strains, strain wild type, stronger effect = lower value 0.988
active: S. cerevisiae deletion strains, locus YMR307W, strain GAS1, stronger effect = lower value 0.574
